High-throughput results (PubChem BioAssay)
This excerpt belongs to a sample that is enriched for hits.
nsP2pro inh = CHIKV nsP2 protease inhibition, primary qHTS. FRET peptide cleavage, nsP2pro, fluorescence 1 h. AID 1964107. hit rate 1.1% among 31,000. Potency, µM (highest dose often 24.9 µM), without a hit: top-dose activity change, negative = inhibition, usual class: inhibitors; further: nearly all actives have a fitted effect of over 60% in size
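Enzyme 150 nM, substrate 2.5 uM (both final); Tris-HCl 10 mM pH 8.0 + 0.01% Tween 20; cpd up to 25 uM, 7 pts; 15 min preinc., 1 h RT; fluorescence ex 525/em 598.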
nsP2 cell sec = secondary cell-based test for CHIKV nsP2 protease inhibitors; shares compounds with nsP2pro inh; cell-based CHIKV nsP2 protease reporter assay; Potency, µM (top dose mostly 51.1 µM), inactives show top-dose activity change, negative = inhibition, hits mostly inhibitors; hit rate 10% among 450; AID 1964100; further: nearly all actives have a fitted effect of over 70% in size
Target sequence (Q8JUX6 220-798 limits assumed): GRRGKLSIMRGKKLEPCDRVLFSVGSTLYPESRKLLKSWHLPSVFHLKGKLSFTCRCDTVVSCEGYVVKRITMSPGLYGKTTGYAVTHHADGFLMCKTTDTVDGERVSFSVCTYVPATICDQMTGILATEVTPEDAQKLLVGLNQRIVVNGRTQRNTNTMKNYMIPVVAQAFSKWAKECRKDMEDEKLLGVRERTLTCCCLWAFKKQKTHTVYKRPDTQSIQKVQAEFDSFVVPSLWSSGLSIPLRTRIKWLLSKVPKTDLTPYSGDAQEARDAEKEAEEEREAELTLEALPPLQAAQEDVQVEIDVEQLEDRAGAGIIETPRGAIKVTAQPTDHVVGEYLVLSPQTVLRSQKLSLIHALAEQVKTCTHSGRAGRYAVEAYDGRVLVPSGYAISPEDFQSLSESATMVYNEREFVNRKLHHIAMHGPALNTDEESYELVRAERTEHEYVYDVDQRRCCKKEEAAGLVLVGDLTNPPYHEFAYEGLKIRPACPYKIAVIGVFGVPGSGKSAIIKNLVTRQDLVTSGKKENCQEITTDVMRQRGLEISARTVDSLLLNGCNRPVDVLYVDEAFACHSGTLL
CHIKV NSP2 FL = selectivity test for CHIKV nsP2 protease inhibitors: full-length NSP2; Full-length CHIKV NSP2 protease enzymatic counterscreen; Potency, µM (titrated, usually from 50.7 µM), without a hit: at the highest dose activity change, negative = inhibition, actives largely listed as inhibitors; AID 1964101; hit rate 39% among 410; shares compounds with nsP2pro inh; further: nearly all actives have a fitted effect of over 65% in size
Furin counter = selectivity counter-screen for CHIKV nsP2 protease inhibitors: human furin; Potency, µM (doses to about 50.6 µM), without a hit: at the top dose activity change, negative = inhibition, actives largely listed as inhibitors; Recombinant human furin enzymatic counterscreen, fluorogenic substrate; shares compounds with nsP2pro inh; hit rate 6% among 410
NS23 peptide cs = blocks CHIKV nsP2 protease cleavage of endogenous NS2/3 peptide. Potency, µM (doses to about 51 µM), for inactives: at the top dose activity change, negative = inhibition, actives largely listed as inhibitors. Purified CHIKV nsP2 protease, endogenous NS2/3 peptide cleavage. shares compounds with nsP2pro inh. hit rate 34% among 410; further: nearly all actives have a fitted effect of over 55% in size
Papain counter = papain protease inhibition, counterscreen for nsP2pro inhibitors; Potency, µM (highest dose often 51 µM), for the others: top-dose activity change, negative = inhibition, usual class: inhibitors; purified papain protease activity, enzymatic inhibition; AID 1964104; shares compounds with nsP2pro inh; hit rate 5% among 410
nsP2pro conf qHTS = CHIKV nsP2 protease inhibition, confirmatory qHTS | shares compounds with nsP2pro inh | CHIKV nsP2 protease enzymatic activity, qHTS | Potency, µM (doses to about 25.5 µM), for the others: top-dose activity change, negative = inhibition, usual class: inhibitors | hit rate 43% among 410; further: nearly all actives have a fitted effect of over 75% in size
HCV NS3 counter = selectivity counter-screen for CHIKV nsP2 protease inhibitors: HCV NS3/4A. shares compounds with nsP2pro inh. HCV NS3/4A protease biochemical counterscreen. Potency, µM (series often up to 50.9 µM), actives largely listed as inhibitors. hit rate 20% among 410. AID 1964106; further: nearly all actives have a fitted effect of over 55% in size
The depositor's hits bear a star; i = inactive; u = inconclusive; x = not tested or not shown; [ ] = dose if it differs, or a comment. The call rests on the fitted dose curve. On the % scale 0 is the no-effect control and ±100 the full control effect; potency means the concentration at half of the fitted maximal effect.

SMILES	nsP2pro inh	nsP2 cell sec	CHIKV NSP2 FL	Furin counter	NS23 peptide cs	Papain counter	nsP2pro conf qHTS	HCV NS3 counter
COc1ccc(CC(=O)N2C[C@@H](C(=O)O)[C@H](c3ccccc3)C2)c(OC)c1	0%	x	x	x	x	x	x	x
Cc1nn(-c2ccc(F)cc2)c(C)c1[C@@H]1C=C[C@@H](NCc2ccc(C(C)C)cc2)C1	29%[39.2 µM]	x	x	x	x	x	x	x
Cc1ccc(OCCn2c(CCNC(=O)c3ccccn3)nc3ccccc32)cc1	-3%	x	x	x	x	x	x	x
Cc1cccc(N2CCN(S(=O)(=O)c3ccc(F)c(C(=O)Nc4cccc(Cl)c4C)c3)CC2C)c1 (stereo unspecified)	-6%	x	x	x	x	x	x	x
COc1ccc(CCNC(=O)c2cc3sccc3n2Cc2ccc(F)cc2)cc1OC	-7%	x	x	x	x	x	x	x
CCOC(=O)[C@H]1O[C@@H]1C(=O)N[C@@H](CC(C)C)C(=O)NCCC(C)C	8.8µM*	-9%	16µM*	-9%	u	1.2µM*	8µM*	i
COc1ccccc1OC1(C(=O)O)CCN(Cc2ccc(-c3ccn[nH]3)o2)CC1	1µM*	u	u	-8%	0%	-3%	-23%	i
COc1cccc(-c2ccccc2NC(=O)C2CCN(CC=C(C)C)CC2)c1	i	x	x	x	x	x	x	x
CCCCCCCC/C=C/CCCCCCCC(=O)O	-24%	x	x	x	x	x	x	x
COc1ccnc(NC(=S)N2CCN(c3ccc4ccccc4n3)CC2)c1	4%	x	x	x	x	x	x	x
COc1cc(O)c(C(CC(=O)N2CCCC(C)(C)C2)c2ccc3c(c2)OCO3)c(OC)c1 (stereo unspecified)	i	x	x	x	x	x	x	x
CN1CCN(C2=Nc3ccccc3Nc3ccc(Cl)cc32)CC1	2%	x	x	x	x	x	x	x
COc1cc(C(=O)O)cc(OC)c1O	u	-4%	u	-2%	i	-6%	2%	i
CCCCCCCCCCCCCCCCOc1nc2ccc(C)cc2c(=O)o1	-2%	x	x	x	x	x	x	x
CC(C)[C@@H]1CN(C(=O)c2scc3c2CCCC3)C[C@H]1NS(C)(=O)=O	0%	x	x	x	x	x	x	x
O=C(Nc1ccc(N2CCOCC2)c(Cl)c1)c1ccc(Br)o1	u	18µM*	13%	-13%	14%	-18%	9%	i
OCCN1CCN(C(c2ccc(Cl)cc2Cl)c2sc3nc(-c4ccco4)nn3c2O)CC1 (stereo unspecified)	0%	x	x	x	x	x	x	x
C=C1CC23CC1CCC2C12OC(=O)C(C)(C(O)CC1O)C2C3C(=O)O (stereo unspecified)	u	5%[33.5 µM]	1%[33.5 µM]	2%[33.5 µM]	-5%[33.5 µM]	-6%[33.5 µM]	-20%[16.7 µM]	i
Cc1cc(C)cc(NC(=O)Cc2ccc(OC(C)(C)C(=O)O)cc2)c1	-28%	x	x	x	x	x	x	x
Cn1c(CN2CCCCC2)nc2cc(NC(=O)c3ccc(Cl)cc3)ccc21	32%	x	x	x	x	x	x	x
Cc1cnc(C(=O)N2CCc3onc(-c4ccc(F)c(F)c4)c3C2)cn1	-6%	x	x	x	x	x	x	x
O=c1oc2c3c(ccc2c2ccccc12)OCN(Cc1ccc(Cl)cc1)C3	u	206%	u	u	u	-4%	4.5µM*	i
COC[C@]12CN(C)C3C4[C@H](OC)[C@H]1C3(C(OC)C[C@H]2O)[C@H]1C[C@@]2(O)[C@H](OC(=O)c3ccccc3)[C@@H]1[C@]4(O)[C@@H](O)[C@@H]2OC (stereo partly specified)	15%	x	x	x	x	x	x	x
